The results in this text go back to PubChem BioAssay (NCI).

Each structure is given as a SMILES string. This is part of a sample that, as a whole, favours compounds with a hit. Of some 83,000 tested, about 20% had one in any assay.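 Values shown are percent growth following 48 h exposure of cells in 96-well plates to a single concentration of compound; below 10 was considered active.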 Values without a mark were called inactive.

The experiment relates to HOP-62 NSCLC. Briefly: NCI-60 one-dose screen, 48 h (100 = growth as untreated, 0 = no growth, -100 = all killed). To be noted: 10 µM unless noted.
For the compound `COc1ccc(/C(C)=N/NS(=O)(=O)c2ccc(C)cc2)cc1OC`, the growth is 117%.
Under `C[C@@H]1C(=O)N(C[C@@H](Cc2ccccc2)NC(=O)OCc2ccccc2)[C@]1(Cc1ccccc1)C(=O)OCc1ccccc1` stands 67.3%; under `NC(=Nc1ccc(N)cc1)C(N)=Nc1ccc(N)cc1`, 107%.
Under `N#Cc1c(NC(=O)c2ccccc2I)sc2c1CCCC2` stands 42.2%; under `Cc1ccc(Nc2ccc(Nc3ccc(C)cc3S(=O)(=O)O)c3c2C(=O)c2ccccc2C3=O)c(S(=O)(=O)O)c1`, 107%.
Under `C=C1C(=O)O[C@H]2[C@H]1CC/C(Cn1cc(CNCCc3c[nH]c4ccc(Cl)cc34)nn1)=C\CC[C@@]1(C)O[C@@H]21` stands 78.7%.
On to `Cn1cc(Nc2nccc(-c3ccc(N4CCCC4)c(C#N)c3)n2)cn1`, for which the growth is 25.5%.
The result for `CSc1ncc(C)c(Nc2ccc(Cl)cc2)n1` reads 111%.
The result for `COc1cc(/C=C2\C=C(c3ccccc3)N(CCc3ccccc3)C2=O)cc(OC)c1OC` reads 61.6%; that for `O=c1cc(-c2ccc(OCc3ccccc3)cc2)oc2c(I)c(OCc3ccccc3)cc(OCc3ccccc3)c12`, 125%; that for `CC(=O)Nc1nccs1`, 95.6%.
Under `N[C@H]1CCC[C@@H]1NCCCCN1C(=O)c2cccc3cccc(c23)C1=O` stands 76.2%; under `N=C(N)c1ccc(-c2ccc(-c3ccc(Cl)cc3Cl)o2)nc1`, 29.1%; under `O=C1N/C(=N/O)S/C1=C/c1cn(-c2ccccc2)nc1-c1ccccc1`, 98%.
